The supplement of paper PMC6555819

Experiments:
Assay in all cases: PBM binding z-score (relative to random genomic background probes); higher = stronger binding; sequences stand for … in GC…GCGATTGACAGCGTAGAATGAAGG
[1] = tested on: FXR:RXRa (NR concentration 270 nM, RXRa partner concentration 90 nM)
In short: (§1)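 Custom Agilent 4×180K protein-binding microarrays carried double-stranded probes, each with a 34-nt variable region. These regions held direct-repeat seeds, single-nucleotide variants, half-site ablations and random human genomic background sequences. Ligand-free nuclear receptor dimers were incubated on the arrays for 1 h, antibodies against each partner (one per run) detected binding, and scanned fluorescence was regression-normalized. Binding z-scores take the random background probes as reference.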

[2] = tested on: LXRa:RXRa (NR concentration 270 nM, RXRa partner concentration 90 nM)
In short: as §1

[3] = tested on: LXRa homodimer (NR concentration 270 nM)
In short: as §1

[4] = tested on: LXRb:RXRa (NR concentration 270 nM, RXRa partner concentration 90 nM)
In short: as §1

[5] = tested on: LXRb homodimer (NR concentration 270 nM)
In short: as §1

[6] = tested on: PPARg:RXRa (NR concentration 180 nM, RXRa partner concentration 90 nM)
In short: as §1

[7] = tested on: PPARg:RXRa 270nM:90nM, anti-RXR (NR concentration 270 nM, RXRa partner concentration 90 nM)
In short: as §1

[8] = tested on: PPARg:RXRa 30nM:10nM, anti-RXR (NR concentration 30 nM, RXRa partner concentration 10 nM)
In short: as §1

[9] = tested on: PPARg:RXRa 90nM:30nM, anti-RXR (NR concentration 90 nM, RXRa partner concentration 30 nM)
In short: as §1

[10] = tested on: PPARg:RXRa DBDmut IVT, anti-RXR (DBD mutation: RXRa K156A/R161A, NR concentration 270 nM, RXRa partner concentration 90 nM)
In short: as §1

[11] = tested on: PPARg:RXRa IVT, anti-PPARg (NR concentration 270 nM, RXRa partner concentration 90 nM)
In short: as §1

[12] = tested on: PPARg DBDmut:RXRa IVT, anti-PPARg (DBD mutation: PPARg1 K132A/R137A, NR concentration 270 nM, RXRa partner concentration 90 nM)
In short: as §1

[13] = tested on: PPARg DBDmut IVT, anti-PPARg (DBD mutation: PPARg1 K132A/R137A, NR concentration 270 nM)
In short: as §1

[14] = tested on: PPARg homodimer (NR concentration 180 nM)
In short: as §1

[15] = tested on: PXR:RXRa (NR concentration 270 nM, RXRa partner concentration 90 nM)
In short: as §1

[16] = tested on: PXR homodimer (NR concentration 270 nM)
In short: as §1

[17] = tested on: RARa:RXR (NR concentration 270 nM, RXRa partner concentration 90 nM)
In short: as §1

[18] = tested on: RARa homodimer (NR concentration 270 nM)
In short: as §1

[19] = tested on: PPARa:RXRa (NR concentration 270 nM, RXRa partner concentration 90 nM)
In short: as §1

[20] = tested on: RARb:RXRa (NR concentration 270 nM, RXRa partner concentration 90 nM)
In short: as §1

Sequence	PBM binding z-score [1]	PBM binding z-score [2]	PBM binding z-score [3]	PBM binding z-score [4]	PBM binding z-score [5]	PBM binding z-score [6]	PBM binding z-score [7]	PBM binding z-score [8]	PBM binding z-score [9]	PBM binding z-score [10]	PBM binding z-score [11]	PBM binding z-score [12]	PBM binding z-score [13]	PBM binding z-score [14]	PBM binding z-score [15]	PBM binding z-score [16]	PBM binding z-score [17]	PBM binding z-score [18]	PBM binding z-score [19]	PBM binding z-score [20]
CCTACTGGGCCAAGGTCTTTGATCAGTCAAAGCA	-0.503	-0.304	-0.544	-0.54	-0.812	0.806	1.32	0.0343	0.749	3.2	3.33	-0.858	-1.46	0.00705	-0.407	-0.601	-0.344	-0.879		
CGAACTAGGTCAAAGGACACTGAAAGGCGACGTA	4.53	2.6	0.187	2.15	-0.198		8.98	10.1	10.8	8.08	8.34		1.03	3.64	1.6	-0.0402	2.85	0.514	5.49	3.86
ATCGAACGGTCGAGGTGAGTATAGAGAAAGGGAA	-0.0198	-0.0653	-0.353	-0.34	-0.587		-0.114	-0.342	-0.333	-0.731	0.523	0.835	-0.166	0.13	-0.26	-0.544	-0.1	-0.343	0.105	1.19
CGAACTAGGTCAAAGGCCAGTGAAAGGCGACGTA	4.37	2.92	-0.479	1.81	-0.821		9.43	9.62	10.3	7.82	8.38		0.408	1.42	1.79	-0.54	3.18	-0.426	5.83	3.87
CTAACTAGGTCACCGGAAGGTCAAAGTCCGCATG	6.39	6.17	5.51	5.57	1.15		8.19	6.41	7.67	8.81	9.32	3.69	4.14	5.86	6.02	2.05	7.24	1.84	6.52	5.55
ATCTCTAGGTTAAAGTTCAGTGAATCCCGAGGAT	2.96	3.76	3.34	2.61	1.62		8.62	8.86	9.27	4.45	5.47	1.98	1.29	2.11		1.85	3.99	1.65	5.59	3.28
TCATATAGGTAATCAGGTGAAAGTCCGTAAGTTA	1.07	0.945	0.314	0.96	0.374		4.24	4.28	4.2	5.4	5.17	1.73	1.86	1.32	0.832	0.68	1.14	1.28	2.68	0.56
CGTCCAAGGTCAAGGTCACTGAAAGAGACTCGAA	8.15	6.19	2.24	5.23	0.938	7.36	6.98	4.14	5.87	3.94	5.37	1.81	0.436	3.85	5.68	1.6	6.16	1.64		
CCTGCTAGGTCAAGGGTCAGCTAAAGCAGCTCGC	6.02	4.62	0.429	3.85	-0.198		8.48	7.78	9.4	4.08	5.78	0.536	-0.955	2.95	4.65	0.026		0.368	5.91	4.96
ATATGTAGGTCAGGGTCATTCAGAAAGTAGGGAA	5.82	4.89	1.68	5.11	2.07		7.66	6.11	7.76	7.87	8.62		2.1	3.22	4.42	1.93	5.05	2.85	6.06	4.49
TCTAGTAGGTCACGGAGGTCACACACGACGGGTA	7.27	6.42	5.23	5.56	1.44		8.31	6.89	8.04	7.04	8.61	4.06	4.54	5.46		7.52		1.12	6.41	
ACTCGGAGGGCAAAGGTCAGAGCTACGCCAGTGA	5.79	5.11	1.08	4.14	-0.447		8.48	8.91	9.51	2.2	4.71	-0.0277	-0.839	5.97	5.61	0.191		0.823	6.1	4.93
ATCGAAAGGTCGTGACGTGAGTATACAGAAAGGC	5.34	3.84	-0.0538	3.03	0.128		3.82	1.41	2.77	-0.00761	1.68	1.56	0.662	1.61	2.98	0.0582	3.7	0.369	4.8	3.74
ATAGAAAGGTCGAAGGTGAGTATACCCACCCGAA	4.15	3.25	0.28	2.61	0.606		5.47	2.38	4.64	0.0338	2.05	1.17	0.496	1.85	2.82	0.22	4.08	0.667	4.56	3.64
TATACAGGGTCAAAGGGCAGAGTACGAATGTCGA	7.38	6.55	3.16	5.44	3.33		8.53	7.25	8.56	2.92	5.52	3.49	2.57	2.97	5.21	1.62		1.6	6.52	4.84
TGGCCTAGGTCATGGGCCAGTATACCACGCGAAC	4.4	2.91	-0.382	1.57	-1.26		3.6	0.481	2.22	0.46	2.6	0.17	-0.783	0.937	1.04	-0.935	2.31	-0.155	3.93	3.82
